# Laboratory results reported in the supplement of paper PMC8975748.
# Counter-ions that a name gives are not always drawn. ± gives the standard deviation of the averaged measurements.
# Assays:
# [1] = system: Saccharomyces cerevisiae BY4741 SeMeCo community; experiment: mean cell size (pixel area) (pixels); higher = larger cells; details: 10 µM; 24 h; SM minimal medium
# Summary of the method: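 In this assay, mean cell pixel area per well was obtained from automated confocal images of paraformaldehyde-fixed yeast analysed in Harmony. The cells were a Saccharomyces cerevisiae BY4741 community with four plasmids, each complementing one auxotrophy and carrying a fluorescent marker, grown for 24 h in SM medium with drug at a final 10 µM in 384-well plates. Values are averaged across 3 replicates. Same SeMeCo high-content imaging drug screen: Selleck FDA-approved drugs at 10 µM, 24 h in SM medium, 384-well plates, 3 replicates.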
# [2] = system: Saccharomyces cerevisiae BY4741 SeMeCo community; experiment: z-score of subpopulation abundance vs DMSO median, subpopulation auxotrophic for M; higher = larger share of this subpopulation than in DMSO controls; details: 10 µM; 24 h; SM minimal medium; subpopulation (auxotrophy): M
# Summary of the method: (§1)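 Cells of a Saccharomyces cerevisiae BY4741 community, carrying four plasmids that each restored one auxotrophy and encoded a distinct fluorescent protein, were pre-grown overnight to OD600 1.0 and diluted to 0.3. A 70 µl volume was added to 384-well plates acoustically predosed with library drugs (10 µM final) and grown 24 h in minimal SM medium. After paraformaldehyde fixation, automated confocal microscopy was used, with single-auxotroph fluorescent strains for thresholds and autofluorescence correction. The abundance of each subpopulation was scored as a z-score against the vehicle-well median.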
# [3] = system: Saccharomyces cerevisiae BY4741 SeMeCo community; experiment: z-score of subpopulation abundance vs DMSO median, subpopulation auxotrophic for L; higher = larger share of this subpopulation than in DMSO controls; details: 10 µM; 24 h; SM minimal medium; subpopulation (auxotrophy): L
# Summary of the method: as §1
# [4] = system: Saccharomyces cerevisiae BY4741 SeMeCo community; experiment: z-score of subpopulation abundance vs DMSO median, subpopulation auxotrophic for U; higher = larger share of this subpopulation than in DMSO controls; details: 10 µM; 24 h; SM minimal medium; subpopulation (auxotrophy): U
# Summary of the method: as §1
# [5] = system: Saccharomyces cerevisiae BY4741 SeMeCo community; experiment: z-score of subpopulation abundance vs DMSO median, subpopulation auxotrophic for H; higher = larger share of this subpopulation than in DMSO controls; details: 10 µM; 24 h; SM minimal medium; subpopulation (auxotrophy): H
# Summary of the method: as §1
# [6] = system: Saccharomyces cerevisiae BY4741 SeMeCo community; experiment: z-score of subpopulation abundance vs DMSO median, subpopulation auxotrophic for LU; higher = larger share of this subpopulation than in DMSO controls; details: 10 µM; 24 h; SM minimal medium; subpopulation (auxotrophy): LU
# Summary of the method: as §1
# [7] = system: Saccharomyces cerevisiae BY4741 SeMeCo community; experiment: z-score of subpopulation abundance vs DMSO median, subpopulation auxotrophic for LM; higher = larger share of this subpopulation than in DMSO controls; details: 10 µM; 24 h; SM minimal medium; subpopulation (auxotrophy): LM
# Summary of the method: as §1
# [8] = system: Saccharomyces cerevisiae BY4741 SeMeCo community; experiment: z-score of subpopulation abundance vs DMSO median, subpopulation auxotrophic for HM; higher = larger share of this subpopulation than in DMSO controls; details: 10 µM; 24 h; SM minimal medium; subpopulation (auxotrophy): HM
# Summary of the method: as §1
# [9] = system: Saccharomyces cerevisiae BY4741 SeMeCo community; experiment: z-score of subpopulation abundance vs DMSO median, subpopulation auxotrophic for HU; higher = larger share of this subpopulation than in DMSO controls; details: 10 µM; 24 h; SM minimal medium; subpopulation (auxotrophy): HU
# Summary of the method: as §1
# [10] = system: Saccharomyces cerevisiae BY4741 SeMeCo community; experiment: z-score of subpopulation abundance vs DMSO median, subpopulation auxotrophic for HL; higher = larger share of this subpopulation than in DMSO controls; details: 10 µM; 24 h; SM minimal medium; subpopulation (auxotrophy): HL
# Summary of the method: as §1
# [11] = system: Saccharomyces cerevisiae BY4741 SeMeCo community; experiment: z-score of subpopulation abundance vs DMSO median, subpopulation auxotrophic for HLU; higher = larger share of this subpopulation than in DMSO controls; details: 10 µM; 24 h; SM minimal medium; subpopulation (auxotrophy): HLU
# Summary of the method: as §1
# [12] = system: Saccharomyces cerevisiae BY4741 SeMeCo community; experiment: z-score of subpopulation abundance vs DMSO median, subpopulation auxotrophic for HLM; higher = larger share of this subpopulation than in DMSO controls; details: 10 µM; 24 h; SM minimal medium; subpopulation (auxotrophy): HLM
# Summary of the method: as §1
# [13] = system: Saccharomyces cerevisiae BY4741 SeMeCo community; experiment: z-score of subpopulation abundance vs DMSO median, subpopulation auxotrophic for HUM; higher = larger share of this subpopulation than in DMSO controls; details: 10 µM; 24 h; SM minimal medium; subpopulation (auxotrophy): HUM
# Summary of the method: as §1
# [14] = system: Saccharomyces cerevisiae BY4741 SeMeCo community; experiment: z-score of subpopulation abundance vs DMSO median, subpopulation auxotrophic for HLUM; higher = larger share of this subpopulation than in DMSO controls; details: 10 µM; 24 h; SM minimal medium; subpopulation (auxotrophy): HLUM
# Summary of the method: as §1
# [15] = system: Saccharomyces cerevisiae BY4741 SeMeCo community; experiment: z-score of subpopulation abundance vs DMSO median, subpopulation auxotrophic for UM; higher = larger share of this subpopulation than in DMSO controls; details: 10 µM; 24 h; SM minimal medium; subpopulation (auxotrophy): UM
# Summary of the method: as §1
# [16] = system: Saccharomyces cerevisiae BY4741 SeMeCo community; experiment: z-score of prototroph abundance vs DMSO median; higher = larger share of this subpopulation than in DMSO controls; details: 10 µM; 24 h; SM minimal medium; subpopulation (auxotrophy): Prototroph
# Summary of the method: as §1
# [17] = system: Saccharomyces cerevisiae BY4741 SeMeCo community; experiment: z-score of subpopulation abundance vs DMSO median, subpopulation auxotrophic for LUM; higher = larger share of this subpopulation than in DMSO controls; details: 10 µM; 24 h; SM minimal medium; subpopulation (auxotrophy): LUM
# Summary of the method: as §1
Compound,mean cell size [1],z-score of subpopulation abundance [2],z-score of subpopulation abundance [3],z-score of subpopulation abundance [4],z-score of subpopulation abundance [5],z-score of subpopulation abundance [6],z-score of subpopulation abundance [7],z-score of subpopulation abundance [8],z-score of subpopulation abundance [9],z-score of subpopulation abundance [10],z-score of subpopulation abundance [11],z-score of subpopulation abundance [12],z-score of subpopulation abundance [13],z-score of subpopulation abundance [14],z-score of subpopulation abundance [15],z-score of prototroph abundance [16],z-score of subpopulation abundance [17]
C#C[C@]1(O)CC[C@H]2[C@@H]3CCc4cc(O)ccc4[C@H]3CC[C@@]21C [Ethinyl Estradiol],12.8 ± 0.2,0.05,-0.55,-1.01,0.36,-1.41,-0.77,0,0.01,-0.69,-0.36,-0.72,-0.88,-1.02,–,–,–
O=C(O)CCC(=O)c1ccc(-c2ccccc2)cc1 [Fenbufen],12.8 ± 0.18,0.67,0.14,0.32,0.71,1.1,0.1,-0.02,0.87,0.57,-0.12,0.59,0.23,0.69,-0.92,–,–
Nc1ccc(S(=O)(=O)c2ccc(N)cc2)cc1 [Dapson],12.5 ± 0.26,0.68,0.59,0.04,–,0.91,0.51,0.93,0.31,–,0.22,-0.14,0.6,0.06,0.45,-0.54,–
CCCOc1ccc2c(c1)CC[C@@H]1[C@@H]2CC[C@]2(C)[C@@H](OC)CC[C@@H]12 [Promestriene],12.5 ± 0.26,1.08,0.77,–,0.19,0.62,0.33,0.25,0.21,0.84,0.6,0.48,1.7,0.24,1.71,-1.13,1.34
Cc1ccnc(NS(=O)(=O)c2ccc(N)cc2)n1 [Sulfamerazine],12.5 ± 0.16,1.32,1.54,-0.62,0.49,0.43,0.88,2,-0.3,0.86,0.89,0.7,0.76,0.45,0.45,-1.15,–
CCN(CC)CC#CCOC(=O)C(O)(c1ccccc1)C1CCCCC1 (centres undefined) [Oxybutynin],12.5 ± 0.29,-0.18,-0.14,0.19,-0.43,-0.54,-0.42,-0.23,0.37,–,-0.2,-0.46,0.54,1,-0.47,–,–
Cc1cccc(C)c1OCC(C)N (centres undefined) [Mexiletine HCl],12.3 ± 0.13,-0.98,-0.39,–,-0.52,0.44,-0.69,-0.64,0.61,-0.55,-0.19,-1.23,-0.49,-0.35,-0.36,0.5,-0.37
Nc1ccc2cc3ccc(N)cc3nc2c1 [Proflavine],12.11 ± 0.034,2.16,-7.48,–,–,-7.09,-5.35,2.14,-6.17,-3.92,-4.19,-2.42,-4.57,-1.99,-7.18,6.61,-4.39
CN1CCN(C2=Nc3cc(Cl)ccc3Nc3ccccc32)CC1 [Clozapine],12.4 ± 0.21,-0.47,-0.41,0.17,-0.49,-1.03,-0.26,-0.07,-0.45,0.94,-0.01,-0.52,0.23,-0.29,0.28,–,–
C[C@H]1NCc2cc(-c3ccc4c(=O)c(C(=O)O)cn(C5CC5)c4c3OC(F)F)ccc21 [Garenoxacin],12.34 ± 0.078,0.86,-0.44,0.6,-0.22,-0.05,0.15,0.28,0.7,0.46,0.74,0.1,0.84,-0.08,-0.07,-0.68,–
O=C(Nc1c(Cl)cncc1Cl)c1ccc(OC(F)F)c(OCC2CC2)c1 [Roflumilast],12.4 ± 0.14,0.29,-0.2,–,-0.65,0.34,-0.1,-0.18,0.22,–,-0.37,-0.77,-0.17,-0.84,0.24,0.36,-0.56
CCCCCOc1ccc(-c2cc(-c3ccc(C(=O)N[C@H]4C[C@@H](O)[C@@H](O)NC(=O)[C@@H]5[C@@H](O)[C@@H](C)CN5C(=O)[C@H]([C@H](O)CC(N)=O)NC(=O)[C@H]([C@H](O)[C@@H](O)c5ccc(O)c(OS(=O)(=O)O)c5)NC(=O)[C@@H]5C[C@@H](O)CN5C(=O)[C@H]([C@@H](C)O)NC4=O)cc3)no2)cc1 [Micafungin Sodium],12.4 ± 0.26,-8.01,5.22,-1.73,27.4,1.46,0.72,1.38,13.2,42.5,12,61.8,13.9,86.5,1.81,-14.6,–
COc1ccc(Cc2cnc(N)nc2N)cc1OC [Diaveridine],12.35 ± 0.055,0.6,-0.53,-0.37,-0.11,-0.41,-0.01,-0.29,-0.25,-0.33,0.14,-0.26,0.18,0.06,-0.39,0.22,–
CN[C@@H]1[C@H](O[C@H]2[C@H](O[C@H]3[C@H](O)[C@@H](O)[C@H](NC(=N)N)[C@@H](O)[C@@H]3NC(=N)N)O[C@@H](C)[C@]2(O)CO)O[C@@H](CO)[C@H](O)[C@H]1O [Dihydrostreptomycin sulfate],12.2 ± 0.26,-0.56,0.01,–,-0.62,-0.74,-0.32,-0.91,-0.87,-0.83,-1,0.47,-0.82,0.3,-0.47,0.5,-0.71
